# From PubChem
# This is a sample that favours compounds with a hit; in the whole collection about 5.5% have one here.
# ELG1 DNA repair – ELG1-dependent DNA repair inhibition; AID 504467; HEK293T ELG1-luciferase reporter, luminescence, 16 h; DNA damage induced by 5-fluorouridine; Potency, µM (series often up to 46.1 µM), for the others: top-dose activity change, negative = inhibition, actives largely listed as inhibitors; 2.3% of 330,000 active; also: potency is read from the fitted curve at half-maximal effect; nearly all actives have a fitted effect of over 55% in size
#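 5-Fluorouridine DNA damage + compound/DMSO, 2,000 cells/well, 16 h, 37 °C/5% CO2. ONE-Glo, 30 min RT, luminescence. Readout = decrease in reporter signal.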
# Coupling enz – coupling enzyme interference in Giardia aldolase counter-screen | coupling enzyme system counterscreen, AmpLite Red fluorescence | activity change, negative = inhibition, % at 58.2 µM, hits read low | 0.67% of 290,000 active; in the data active = activity change below about -30%
#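 Counterscreen of the coupled detection system alone, without aldolase: glyceraldehyde-3-phosphate coupling enzymes plus AmpLite Red readout. Compounds at 57.5 uM final, 10 min RT preincubation, 20 min RT reaction, fluorescence 525/598 nm.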
# Sfp PPTase inh – inhibitors of Bacillus subtilis Sfp phosphopantetheinyl transferase. 3.5% of 310,000 active. AID 1490. Biochemical Sfp PPTase activity, qHTS. Potency, µM, inactives show largest response in the series, negative = inhibition, most hits filed as inhibitors;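 also: the enzyme is Sfp with the accession as filed and its product quenches rhodamine fluorescence; potency is read from the fitted curve at half-maximal effect; 0% = enzyme reaction without inhibitor and -100% = no enzyme wells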
#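 Buffer: 50 mM Hepes-Na pH 7.6, 10 mM MgCl2, 0.01% Nonidet P-40, 0.01% BSA. Enzyme 15 nM, pre-exposed to compound 15 min; substrates then added and fluorescence change tracked over 30 min.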
# Giardia kill – Giardia lamblia killing | Giardia lamblia trophozoite viability | activity change, % at 7.66 µM, hits read low | 0.15% of 340,000 active; in the data active = activity change below about -80%; inconclusive = between about -30% and that limit;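 also: parasites exposed to compound for two days anaerobically before the ATP read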
#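 Each well holds 100 Giardia trophozoites and compound. After two days (48 hrs) at 37 deg C in anaerobic conditions, ATP is quantified by luminescence.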
# Starred values were filed as active, the others as inactive; ? = inconclusive; nt = no result shown; ! = not active in a repeat. Unless noted, calls follow the shape of the dose curve; as a rule, active = well fitted curve in the direction sought with a large enough effect; inconclusive = small, poorly fitted or top-dose-only effect, or another doubt; inactive = no such curve, though single readings can be large; an effect the other way counts as inactive or inconclusive. Unless noted, % is scaled to controls: 0 for no effect and ±100 for the full control effect.
SMILES,ELG1 DNA repair,Coupling enz,Sfp PPTase inh,Giardia kill
CC(=O)NCc1ccc(C(=O)CCl)cc1,?,1,10%,-13
COc1ccc2c(c1)nc(SCC(C)O)n2C (stereo not given),?,-1,3%,9
CCOC(=O)N1CCC(NC(=O)c2ccc3c(c2)N(Cc2ccc(F)cc2)CCS3)CC1,18µM*,2,1%,-28
COc1ccc(/C=N/Nc2cc(C)nc(-n3nc(C)cc3C)n2)cc1,8.2µM*,-2,-7%,6
C[C@@]12C(=O)Nc3ccccc3C(=O)N1[C@H]1c3cc(Br)ccc3OC[C@@H]1[C@@H]2c1ccccc1,?,nt,nt,26
COc1ccc2c(c1)O[C@H](c1ccc3c(c1)OCO3)[C@@H](OC(=O)NCc1ccco1)C2=O,nt,2,89µM*,nt
Nn1c(SCc2ccccc2F)nnc1-c1ccccn1,?,-1,16%,5
COC(=O)c1sccc1NC(=O)CC1C(=O)NCCN1C(=O)Nc1ccc(OCc2ccccc2)cc1 (stereo not given),12µM*,4,-7%,18
Cc1ccccc1OCC(=O)Nc1cc(S(=O)(=O)N2CCOCC2)ccc1N1CCCC1,?,nt,nt,-8
COc1cc2c(cc1OC)-c1cc(OCc3ccccc3Cl)nc(=O)n1CC2,16µM*,8,6%,5
O=C(N/N=C/c1ccncc1)c1cccs1,?,2,17%,-25
CCCC1(c2ccccc2)NC(=O)N(CC(=O)Nc2cc(C)ccc2OC)C1=O (stereo not given),12%,3,9%,10
Cc1ccc(S(=O)(=O)N2CCOCC2)cc1NC(=O)CNCc1ccccc1Cl,?,nt,nt,-4
CC(C)c1ccccc1NS(=O)(=O)c1cccs1,-4%,-4,5%,-12
Cc1ccc(C(=O)Nc2nc(-c3cc(Cl)sc3Cl)cs2)cc1,9.2µM*,0,-10%,-27
COc1ccccc1OCCn1cc(/C=N/NC(N)=S)c2ccccc21,18µM*,-1,-8%,4
C=CCn1c(SCCOc2ccccc2)nnc1C(C)NC(=O)c1ccccc1 (stereo not given),-5%,1,8%,4
O=C(NNC(=O)c1ccccn1)c1cccc([N+](=O)[O-])c1,12µM*,-8,7%,-13
Oc1ccc(/C=N/Nc2ccc3ccccc3c2)c(O)c1,?,-4,50µM*,-4
CCOC(=O)c1cc(-c2ccccc2)sc1NC(=O)C(C)Sc1nnc(C)s1 (stereo not given),?,-2,13%,3
O=C(COC(=O)c1cc(-c2ccc(Cl)s2)nc2ccccc12)NCc1ccco1,-3%,-3,13µM*,-5
Nc1ccc(N2CCOCC2)c2nonc12,11%,-48*,?,-9
CCCNC(=S)N1CCN(c2nc(C)nc3sc4c(c23)CCCC4)CC1,?,3,7%,-3
CCOC(=O)C1=C(C)N=c2s/c(=C\c3ccc(OC(C)=O)c(OCC)c3)c(=O)n2C1/C=C/c1ccccc1 (stereo not given),-9%,-1,45µM*,-4
CC(=O)N(C)Cc1ccc(C(=O)CCl)cc1,?,2,79µM*,6
SMILES,ELG1 DNA repair,Coupling enz,Sfp PPTase inh,Giardia kill
O=C(c1ccco1)N(CCC(c1ccccc1)c1ccco1)Cc1ccco1 (stereo not given),?,1,?,-1
CC1(C)C(=O)Nc2ccccc2N1C(=O)COc1ccccc1C#N,-1%,nt,nt,-18
c1ccc2[nH]c(Cn3nnc4ccccc43)nc2c1,?,nt,nt,-30
CN(C(=O)C1CCCC1)C1CCS(=O)(=O)C1 (stereo not given),20%,nt,nt,4
CC(C)N(C)C1=CC(=O)C(N(C)C(C)C)=CC1=O,nt,nt,nt,4
CCOc1cc(-c2noc(CCC(=O)Nc3cccnc3)n2)ccc1OC,21µM*,-2,5%,-8
COc1ccc2sc(-c3ccc(SC)cc3)c(-c3ccc(O)cc3)c2c1,-4%,nt,nt,-15
Cc1c(C(=O)NCc2ccccc2)oc2ccc(S(=O)(=O)N3CCC4(CC3)OCCO4)cc12,4.1µM*,0,4%,-4
COc1cc2c(cc1OC)C(COc1cccc(C(F)(F)F)c1)NCC2 (stereo not given),7%,-6,6%,-2
CC(CC1C(C#N)=C(N)SC(N)=C1C#N)c1ccccc1 (stereo not given),?,-1,7.9µM*,-7
CCCCc1nnc(SCC(=O)NC2CCCCC2)n1C,13%,1,12%,-3
O=S(=O)(N1CCCCC1)N1CCN(CC(O)COc2ccc3cc(Br)ccc3c2)CC1 (stereo not given),13µM*,0,2%,-11
C/C=C(\C)C(=O)OC1[C@H](OC(C)=O)C2(CO)C(CC1(C)C)C1=CCC3C4(C)CCC(O[C@@H]5O[C@H](C(=O)O)[C@@H](O[C@@H]6O[C@H](CO)[C@@H](O)[C@H](O)[C@H]6O)[C@H](O)[C@H]5O[C@H]5O[C@H](CO)[C@@H](O)[C@H](O)[C@H]5O)[C@](C)(CO)C4CCC3(C)[C@]1(C)C[C@H]2O (stereo not given in full),nt,nt,nt,-22
Cc1nc2sc(C)c(C)c2c(=O)o1,1%,0,20µM*,15
COc1ccc(-c2n(CC(=O)OC3CC(C)CCC3C(C)C)c3ccccc3[n+]2C)cc1 (stereo not given),13%,0,6%,-14
COc1ccc(-c2noc(CCC(=O)N3CCN(c4cccc(OC)c4)CC3)n2)cc1,26µM*,nt,nt,8
CN(C)c1ncc(C(=O)O)cn1,4%,3,17%,55
O=C(CSc1nnc(-c2ccc(Cl)cc2)n1Cc1ccco1)Nc1ccc2c(c1)OCCO2,?,3,32µM*,5
COCCn1c(=O)c(CCc2ccccc2)nc2cnc(Oc3ccccc3)nc21,nt,0,13%,nt
COc1ccc2nc(N3CCCCC3)c(/C=C3\SC(=S)NC3=O)cc2c1,-16%,6,-4%,-3
CC(C)(C)CNc1nc(C#N)nc(Nc2ccccc2)n1,nt,2,nt,nt
COc1ccc(-n2nc([N+](=O)[O-])c(=NCCc3ccccc3)n2O)cc1,?,-3,-3%,?
COc1ccc2[nH]c(=O)c(CNc3ccc(C)cc3C)cc2c1,0%,-20,45µM*,-2
CCCCCCCCCCCCCC[n+]1ccc(C)cc1,nt,nt,56µM*,nt
